In PubChem BioAssay AID1159580 (chemical genetic matrix, 2015):
“And” between values parts separate entries of the source, which are not always exact repeats. Equal values may be shown once. The campaign covered roughly 5,500 compounds. About 2,000 (36%) were called active. Inconclusive results (about 18%) are left out. Rule as the data show it: active = normalized growth mostly below about 0.91 (no sharp cut-off); inconclusive = no clear call, values can overlap the other calls; inactive = mostly above about 0.92. The list shows a part of the results.

Assay: chemical genetic growth profiling, strain panel (AID 1159580);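 also: tested at 20 µM; growth read once vehicle control cultures reached saturation at 30 °C; 1 = growth at the plate median or of vehicle wells; lower values mean less growth of the strain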
Conditions: S. cerevisiae deletion strains, growth OD

Measured: normalized growth

O=C(O)C(O)C(O)C(=O)O (configuration not stated)
inactive: locus YAL013W, strain DEP1, stronger effect = lower value 0.974 | locus YAL021C, strain ccr4, stronger effect = lower value 1 | locus YAL026C, strain drs2, stronger effect = lower value 0.999 | locus YAL030W, strain snc1, stronger effect = lower value 1 | locus YBL061C, strain skt5, stronger effect = lower value 0.989 | locus YBR009C, strain hhf1, stronger effect = lower value 0.99 | locus YBR021W, strain FUR4, stronger effect = lower value 1.02 | locus YBR023C, strain chs3, stronger effect = lower value 0.989 | locus YBR171W, strain sec66, stronger effect = lower value 0.986 | locus YBR229C, strain ROT2, stronger effect = lower value 0.952 | locus YBR231C, strain swc5, stronger effect = lower value 0.996 | locus YBR279W, strain paf1, stronger effect = lower value 0.985 | locus YCL011C, strain gbp2, stronger effect = lower value 0.988 | locus YCL016C, strain dcc1, stronger effect = lower value 0.994 | locus YCL029C, strain bik1, stronger effect = lower value 0.985 | locus YCL061C, strain MRC1, stronger effect = lower value 0.997 | locus YCL069W, strain vba3, stronger effect = lower value 0.982 | locus YCR088W, strain abp1, stronger effect = lower value 0.992 | locus YDL005C, strain med2, stronger effect = lower value 0.984 | locus YDL035C, strain GPR1, stronger effect = lower value 0.996 | locus YDL040C, strain nat1, stronger effect = lower value 1.01 | locus YDL074C, strain BRE1, stronger effect = lower value 0.976 | locus YDL101C, strain DUN1, stronger effect = lower value 0.958 | locus YDL134C, strain PPH21, stronger effect = lower value 0.986 | locus YDL185W, strain tfp1, stronger effect = lower value 0.966 | locus YDL192W, strain arf1, stronger effect = lower value 0.985 | locus YDR001C, strain nth1, stronger effect = lower value 0.996 | locus YDR069C, strain doa4, stronger effect = lower value 0.99 | locus YDR101C, strain arx1, stronger effect = lower value 0.994 | locus YDR137W, strain rgp1, stronger effect = lower value 0.984 | locus YDR150W, strain NUM1, stronger effect = lower value 0.979 | locus YDR159W, strain sac3, stronger effect = lower value 0.975 | locus YDR162C, strain NBP2, stronger effect = lower value 0.95 | locus YDR195W, strain ref2 0.978 | locus YDR297W, strain sur2, stronger effect = lower value 0.99 | locus YDR318W, strain mcm21, stronger effect = lower value 0.999 | locus YDR334W, strain swr1, stronger effect = lower value 0.992 | locus YDR335W, strain msn5, stronger effect = lower value 0.992 | locus YDR388W, stronger effect = lower value 0.99 | locus YDR392W, strain spt3, stronger effect = lower value 1 | locus YDR502C, strain sam2, stronger effect = lower value 0.991 | locus YEL003W, strain gim4, stronger effect = lower value 0.998 | locus YEL037C, strain rad23, stronger effect = lower value 1 | locus YEL061C, strain CIN8 (second series), stronger effect = lower value 1 | locus YEL061C, strain CIN8, stronger effect = lower value 0.984 | locus YER015W, strain faa2, stronger effect = lower value 0.992 | locus YER016W, strain bim1, stronger effect = lower value 1 | locus YER110C, stronger effect = lower value 0.982 | locus YER111C, strain swi4, stronger effect = lower value 0.988 | locus YER155C, strain BEM2 (second series), stronger effect = lower value 0.991 | locus YER155C, strain BEM2, stronger effect = lower value 0.992 | locus YER167W, strain BCK2, stronger effect = lower value 0.989 | locus YFR010W, strain ubp6, stronger effect = lower value 1 | locus YGL078C, strain dbp3, stronger effect = lower value 0.99 | locus YGL086W, strain mad1, stronger effect = lower value 1 | locus YGL167C, strain pmr1, stronger effect = lower value 1.02 | locus YGL173C, strain kem1, stronger effect = lower value 0.974 | locus YGL227W, strain vid30, stronger effect = lower value 0.997 | locus YGL240W, strain doc1, stronger effect = lower value 0.991 | locus YGL248W, strain PDE1, stronger effect = lower value 0.98 | locus YGL253W, strain hxk2, stronger effect = lower value 0.994 | locus YGR078C, strain PAC10, stronger effect = lower value 0.99 | locus YGR135W, strain pre9, stronger effect = lower value 0.978 | locus YGR229C, strain SMI1, stronger effect = lower value 0.995 | locus YGR252W, strain gcn5, stronger effect = lower value 1.03 | locus YHR013C, strain ard1, stronger effect = lower value 0.987 | locus YHR027C, strain rpn1, stronger effect = lower value 0.987 | locus YHR030C, strain SLT2, stronger effect = lower value 0.997 and 0.963 | locus YHR079C, strain IRE1 (second series), stronger effect = lower value 0.996 | locus YHR079C, strain IRE1, stronger effect = lower value 0.976 | locus YHR094C, strain hxt1, stronger effect = lower value 0.987 | locus YHR129C, strain ARP1, stronger effect = lower value 0.993 | locus YHR142W, strain chs7, stronger effect = lower value 0.983 | locus YHR200W, strain rpn10, stronger effect = lower value 0.99 | locus YIL066C, strain RNR3, stronger effect = lower value 0.996 | locus YIL073C, strain SPO22, stronger effect = lower value 1.01 | locus YIL125W, strain kgd1, stronger effect = lower value 0.995 | locus YIR030C, strain dcg1, stronger effect = lower value 0.989 | locus YJL092W, strain hpr5, stronger effect = lower value 1 | locus YJL095W, strain BCK1 (second series), stronger effect = lower value 1 | locus YJL095W, strain BCK1, stronger effect = lower value 1 and 0.963 | locus YJL115W, strain asf1, stronger effect = lower value 0.997 | locus YJL129C, strain trk1, stronger effect = lower value 0.98 | locus YJL134W, strain LCB3, stronger effect = lower value 0.982 | locus YJL154C, strain vps35, stronger effect = lower value 0.988 | locus YJL164C, strain tpk1, stronger effect = lower value 1.01 | locus YJL166W, strain qcr8, stronger effect = lower value 0.989 | locus YJL168C, strain set2, stronger effect = lower value 0.996 | locus YJL187C, strain SWE1 (second series), stronger effect = lower value 0.98 | locus YJL187C, strain SWE1, stronger effect = lower value 1 | locus YJR043C, strain POL32, stronger effect = lower value 1.03 | locus YJR066W, strain TOR1, stronger effect = lower value 0.943
